From publication PMC7862700, “An all-to-all approach to the identification of sequence-specific readers for epigenetic DNA modifications on cytosine”

Key:
Test in all cases: DAPPL (digital affinity profiling via proximity ligation, sequencing); 10 mM Tris-HCl pH 7.5, 50 mM NaCl, 1 mM DTT, 4% glycerol, room temperature, 30 min; GST-TFs on glutathione beads, 16-mer random dsDNA library, 0.1% formaldehyde crosslink after washing; high values mean tight binding
Details in all cases: protein: recombinant; tags: N-terminal GST; dsDNA, one strand shown
ERG = molecular target: T1, ERG (Homo sapiens, UniProt P11308 1-479)
T1 sequence: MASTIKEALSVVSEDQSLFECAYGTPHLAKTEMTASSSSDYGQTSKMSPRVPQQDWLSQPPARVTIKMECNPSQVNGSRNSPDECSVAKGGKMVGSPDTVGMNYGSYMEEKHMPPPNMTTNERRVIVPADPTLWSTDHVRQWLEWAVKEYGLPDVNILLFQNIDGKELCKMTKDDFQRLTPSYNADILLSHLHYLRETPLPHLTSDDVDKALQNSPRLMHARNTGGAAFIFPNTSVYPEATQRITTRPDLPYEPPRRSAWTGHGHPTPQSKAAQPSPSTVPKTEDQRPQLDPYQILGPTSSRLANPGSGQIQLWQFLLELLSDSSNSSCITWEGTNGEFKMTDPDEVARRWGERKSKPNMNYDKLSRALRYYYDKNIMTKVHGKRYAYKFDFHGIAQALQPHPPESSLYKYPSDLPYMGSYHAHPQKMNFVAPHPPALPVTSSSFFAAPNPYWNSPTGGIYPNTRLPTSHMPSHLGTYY
How it was run: (§1)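 Human transcription factors fused to GST were expressed in yeast, captured on glutathione beads, given DNA barcodes and pooled with a GST-only negative control. Pools were incubated with 200 nmole of a 16-mer random double-stranded DNA library in Tris/NaCl/DTT/glycerol buffer at room temperature for 30 min. They were then washed, crosslinked with 0.1% formaldehyde, proximity-ligated (BsaI/T4 ligase, 1 h, 37 °C), PCR-amplified and sequenced on an Illumina NextSeq500. Binding signal is each 6-mer's read frequency for a factor divided by its frequency for the GST control.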

ELF1 = ELF1 (Homo sapiens, UniProt P32519 1-619)
Sequence of ELF1 (P32519 whole entry): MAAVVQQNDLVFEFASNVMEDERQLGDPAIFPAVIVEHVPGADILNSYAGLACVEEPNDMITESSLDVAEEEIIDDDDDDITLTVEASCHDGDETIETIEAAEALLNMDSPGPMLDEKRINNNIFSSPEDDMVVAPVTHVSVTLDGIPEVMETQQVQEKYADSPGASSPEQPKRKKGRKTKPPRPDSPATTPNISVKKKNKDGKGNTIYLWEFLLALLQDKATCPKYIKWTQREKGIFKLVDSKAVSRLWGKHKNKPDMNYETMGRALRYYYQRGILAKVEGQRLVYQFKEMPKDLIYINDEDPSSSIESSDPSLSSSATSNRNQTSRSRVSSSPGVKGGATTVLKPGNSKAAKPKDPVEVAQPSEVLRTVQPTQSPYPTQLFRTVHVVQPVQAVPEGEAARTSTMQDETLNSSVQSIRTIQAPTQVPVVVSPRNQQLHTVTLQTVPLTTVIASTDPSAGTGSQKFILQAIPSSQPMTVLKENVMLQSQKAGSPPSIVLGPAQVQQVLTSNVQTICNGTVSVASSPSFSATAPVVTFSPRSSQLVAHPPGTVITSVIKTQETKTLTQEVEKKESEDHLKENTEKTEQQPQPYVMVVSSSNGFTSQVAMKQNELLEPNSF
How it was run: as §1

EHF = molecular target: T2, EHF (Homo sapiens, UniProt Q9NZC4 1-300)
T2 sequence: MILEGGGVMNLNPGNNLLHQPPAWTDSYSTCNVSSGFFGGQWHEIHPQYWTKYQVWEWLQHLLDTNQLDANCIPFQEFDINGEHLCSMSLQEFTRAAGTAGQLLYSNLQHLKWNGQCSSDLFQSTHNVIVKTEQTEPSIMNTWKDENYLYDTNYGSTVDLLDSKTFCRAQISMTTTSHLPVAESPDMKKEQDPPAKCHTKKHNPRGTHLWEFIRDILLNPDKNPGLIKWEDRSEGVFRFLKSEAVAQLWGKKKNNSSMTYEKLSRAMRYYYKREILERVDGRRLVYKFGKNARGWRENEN
How it was run: as §1

ETV2 = molecular target: T3, ETV2 (Homo sapiens, UniProt O00321 1-342)
T3 sequence: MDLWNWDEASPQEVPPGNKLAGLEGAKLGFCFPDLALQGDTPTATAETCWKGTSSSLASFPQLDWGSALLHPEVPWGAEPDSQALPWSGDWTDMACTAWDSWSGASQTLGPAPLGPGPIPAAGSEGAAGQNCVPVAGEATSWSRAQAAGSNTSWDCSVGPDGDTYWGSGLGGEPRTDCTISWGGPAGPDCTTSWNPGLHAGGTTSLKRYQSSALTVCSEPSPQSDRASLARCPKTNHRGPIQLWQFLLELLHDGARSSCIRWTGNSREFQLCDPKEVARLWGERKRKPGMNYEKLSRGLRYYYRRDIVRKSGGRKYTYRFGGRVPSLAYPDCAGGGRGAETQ
How it was run: as §1

ELF3 = molecular target: T4, ELF3 (Homo sapiens, UniProt P78545 1-371)
T4 sequence: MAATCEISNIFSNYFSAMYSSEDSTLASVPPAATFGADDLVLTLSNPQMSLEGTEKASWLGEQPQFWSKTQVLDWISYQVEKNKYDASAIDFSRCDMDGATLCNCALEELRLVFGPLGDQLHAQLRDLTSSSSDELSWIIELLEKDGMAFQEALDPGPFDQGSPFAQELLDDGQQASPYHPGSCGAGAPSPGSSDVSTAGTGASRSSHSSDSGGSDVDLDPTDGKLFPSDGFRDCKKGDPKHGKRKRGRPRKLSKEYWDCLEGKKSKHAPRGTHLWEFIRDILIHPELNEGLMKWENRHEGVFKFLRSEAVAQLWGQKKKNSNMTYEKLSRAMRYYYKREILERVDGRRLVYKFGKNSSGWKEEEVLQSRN
How it was run: as §1

ETV1 = ETV1 (Homo sapiens, UniProt P50549 1-477)
Sequence of ETV1 (P50549 whole entry): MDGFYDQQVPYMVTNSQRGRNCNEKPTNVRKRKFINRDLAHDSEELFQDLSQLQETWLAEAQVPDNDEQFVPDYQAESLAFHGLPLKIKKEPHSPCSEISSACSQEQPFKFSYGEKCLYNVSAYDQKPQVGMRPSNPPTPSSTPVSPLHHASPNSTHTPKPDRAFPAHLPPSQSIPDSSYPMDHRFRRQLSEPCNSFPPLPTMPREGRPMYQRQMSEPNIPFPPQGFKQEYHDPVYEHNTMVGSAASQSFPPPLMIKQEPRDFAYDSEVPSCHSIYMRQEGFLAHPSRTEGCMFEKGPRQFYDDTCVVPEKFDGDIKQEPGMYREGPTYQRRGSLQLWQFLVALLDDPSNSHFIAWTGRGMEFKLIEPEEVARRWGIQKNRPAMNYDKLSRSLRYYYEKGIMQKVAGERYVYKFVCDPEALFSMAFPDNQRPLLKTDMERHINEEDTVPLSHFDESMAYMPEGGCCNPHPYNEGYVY
How it was run: as §1

ETV7 = molecular target: T5, ETV7 (Homo sapiens, UniProt Q9Y603 1-341)
T5 sequence: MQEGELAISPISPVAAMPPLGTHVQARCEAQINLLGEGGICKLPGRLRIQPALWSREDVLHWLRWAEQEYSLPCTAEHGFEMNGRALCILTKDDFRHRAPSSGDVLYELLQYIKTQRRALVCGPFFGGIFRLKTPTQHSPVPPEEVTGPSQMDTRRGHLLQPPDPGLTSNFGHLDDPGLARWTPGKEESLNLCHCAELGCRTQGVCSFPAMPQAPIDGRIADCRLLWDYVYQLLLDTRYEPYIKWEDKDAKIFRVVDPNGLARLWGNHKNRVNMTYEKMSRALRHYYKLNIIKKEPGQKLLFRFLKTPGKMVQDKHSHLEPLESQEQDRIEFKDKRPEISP
How it was run: as §1

ETV3 = molecular target: T6, ETV3 (Homo sapiens, UniProt P41162-2 1-143)
T6 sequence: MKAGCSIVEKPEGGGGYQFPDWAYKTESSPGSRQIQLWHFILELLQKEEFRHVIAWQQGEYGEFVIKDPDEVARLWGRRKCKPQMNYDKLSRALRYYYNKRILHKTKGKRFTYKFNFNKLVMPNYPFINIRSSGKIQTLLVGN
How it was run: as §1

ETV6 = ETV6 (Homo sapiens, UniProt P41212 1-452)
Sequence of ETV6 (P41212 whole entry): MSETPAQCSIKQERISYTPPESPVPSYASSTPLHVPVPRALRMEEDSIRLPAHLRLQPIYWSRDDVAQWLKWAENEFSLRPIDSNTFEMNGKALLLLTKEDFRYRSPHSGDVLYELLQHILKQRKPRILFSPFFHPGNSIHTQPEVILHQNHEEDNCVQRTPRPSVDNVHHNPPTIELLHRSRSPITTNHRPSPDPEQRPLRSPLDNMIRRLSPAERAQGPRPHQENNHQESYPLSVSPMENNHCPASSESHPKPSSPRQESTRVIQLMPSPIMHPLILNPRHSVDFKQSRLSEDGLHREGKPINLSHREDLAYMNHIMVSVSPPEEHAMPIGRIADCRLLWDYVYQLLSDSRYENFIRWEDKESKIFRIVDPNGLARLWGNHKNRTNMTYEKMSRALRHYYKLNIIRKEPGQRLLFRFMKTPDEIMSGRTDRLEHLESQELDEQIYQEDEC
How it was run: as §1

ELK4 = molecular target: T7, ELK4 (Homo sapiens, UniProt P28324-2 1-405)
T7 sequence: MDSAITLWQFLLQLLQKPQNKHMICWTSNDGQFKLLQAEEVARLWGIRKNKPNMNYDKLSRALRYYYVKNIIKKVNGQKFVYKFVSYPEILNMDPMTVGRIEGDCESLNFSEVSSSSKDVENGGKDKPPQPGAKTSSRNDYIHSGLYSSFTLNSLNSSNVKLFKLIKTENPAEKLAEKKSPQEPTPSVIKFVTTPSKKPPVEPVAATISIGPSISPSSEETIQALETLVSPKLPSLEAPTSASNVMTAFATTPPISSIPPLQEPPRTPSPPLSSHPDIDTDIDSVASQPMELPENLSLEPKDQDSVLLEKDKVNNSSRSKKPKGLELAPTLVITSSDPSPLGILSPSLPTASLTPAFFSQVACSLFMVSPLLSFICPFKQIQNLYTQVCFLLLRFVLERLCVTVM
How it was run: as §1

SPIC = molecular target: T8, SPIC (Homo sapiens, UniProt Q8N5J4 1-248)
T8 sequence: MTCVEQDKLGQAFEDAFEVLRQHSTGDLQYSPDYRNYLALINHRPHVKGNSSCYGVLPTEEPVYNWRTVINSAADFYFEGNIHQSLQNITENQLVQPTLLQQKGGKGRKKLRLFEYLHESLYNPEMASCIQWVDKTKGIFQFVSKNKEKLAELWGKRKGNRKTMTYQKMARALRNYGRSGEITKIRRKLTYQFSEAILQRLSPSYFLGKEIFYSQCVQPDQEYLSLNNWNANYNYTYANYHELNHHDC
How it was run: as §1

## GAAACC
ERG
  binding signal: 1.05 fold enrichment (6-mer frequency, TF over GST control)
ELF1
  binding signal: 1.04 fold enrichment (6-mer frequency, TF over GST control)
EHF
  binding signal: 1.04 fold enrichment (6-mer frequency, TF over GST control)
ETV2
  binding signal: 1.06 fold enrichment (6-mer frequency, TF over GST control)
ELF3
  binding signal: 1.03 fold enrichment (6-mer frequency, TF over GST control)
ETV1
  binding signal: 1.02 fold enrichment (6-mer frequency, TF over GST control)
ETV7
  binding signal: 1.04 fold enrichment (6-mer frequency, TF over GST control)
ETV3
  binding signal: 1.02 fold enrichment (6-mer frequency, TF over GST control)
ETV6
  binding signal: 1.08 fold enrichment (6-mer frequency, TF over GST control)

## CGAGGT
ELK4
  binding signal: 1.06 fold enrichment (6-mer frequency, TF over GST control)
ETV7
  binding signal: 1.02 fold enrichment (6-mer frequency, TF over GST control)

## AAACAG
SPIC
  binding signal: 1.12 fold enrichment (6-mer frequency, TF over GST control)
ELK4
  binding signal: 1.04 fold enrichment (6-mer frequency, TF over GST control)
ELF3
  binding signal: 1.01 fold enrichment (6-mer frequency, TF over GST control)
ETV7
  binding signal: 1.04 fold enrichment (6-mer frequency, TF over GST control)
ETV3
  binding signal: 1.01 fold enrichment (6-mer frequency, TF over GST control)
ETV6
  binding signal: 1.03 fold enrichment (6-mer frequency, TF over GST control)

## AGTACC
ETV2
  binding signal: 1.03 fold enrichment (6-mer frequency, TF over GST control)
ETV6
  binding signal: 1.04 fold enrichment (6-mer frequency, TF over GST control)
